Phagocyt inh = inhibitors of macrophage phagocytosis, primary screen, imaging, J774A.1 cells, IgG beads | J774A.1 macrophage IgG-bead phagocytosis | inhibition, % at 5 µM | actives 0.07% (n = 110,000);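 active = inhibition above the mean of the plate negative controls plus 5 SD, cut at about 13% in these data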;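 also: phagocytic index as fraction of beads internalized from green versus red external bead signal; plate controls were DMSO negative control for no effect and cytochalasin-D positive control for full effect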
MRP-1 activ = H69AR viability gain despite doxorubicin, primary screen, MRP-1 activator project, H69AR cells, CellTiter-Glo; viability rescue; viability increase, % at 10 µM; actives 0.61% (n = 140,000);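 active = viability gain under doxorubicin at or above a set limit, the compound median plus 3 SD, cut at about 4.7% in these data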;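 also: MRP-1 overexpressing cells given doxorubicin 25 µM after compound pretreatment; 18-22 h compound pretreatment then 72 h with doxorubicin before readout; 0% = doxorubicin-only wells and 100% = vehicle-treated cells without doxorubicin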
MRP resist rev = reversal of MRP1-mediated doxorubicin resistance, primary screen, H69AR cells, doxorubicin co-treatment. AID 602, 2007. actives 0.04% (n = 85,000). H69AR cells + 2 uM doxorubicin, CellTiter-Glo, 72 h. differential viability (reversal), % at 10 µM;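 active = viability drop by adding the cancer drug above about 55%, with treated viability meeting a 40% cutoff, limit read from the data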;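 also: viability without doxorubicin minus viability with 2 µM doxorubicin for each compound; larger differential means the compound sensitizes cells more to doxorubicin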
The depositor's hits bear a star; x = no result given. A selection: hits, their analogues and other compounds. The true share with any hit is near 0.69%.

SMILES | Phagocyt inh | MRP-1 activ | MRP resist rev
O=C1C2CCCC1C(N1CCCC1)CC2 (centres undefined) | 5 | -1 | x
c1ccc(-c2nc(N3CCOCC3)s[n+]2-c2ccccc2)cc1 | -4 | -1 | x
CCC(=NCc1ccc(F)cc1)c1c(O)n(C)c(=O)n(C)c1=O | -1 | -1 | x
CC(C)N(CC(O)c1cccc([N+](=O)[O-])c1)C(C)C (centres undefined) | x | 0 | x
CCN(CC)c1ccc(/C=N/c2sc3c(c2C#N)C2CCN3CC2)c(O)c1 | 0 | -4 | x
CCN(CC)CCN=Cc1c(O)n(Cc2ccccc2)c(=O)[nH]c1=O | 104* | 1 | 2
Cc1ccc2nc3c(cc2c1)CC1(C(=O)N(C)C(=O)N(C)C1=O)C1COCCN31 (centres undefined) | -1 | -2 | 3
CN(C)C(=O)Oc1ccc(OC(=O)c2ccccc2)cc1 | 0 | 8.2* | -27
O=C(Nc1ccc(F)cc1)c1c(O)c2c(n(Cc3ccccc3)c1=O)CCCC2 | -1 | 9.0* | x
O=C(COc1ccc(Br)cc1)N1CCN(Cc2c[nH]c3ccccc23)CC1 | 0 | -2 | -19
Cc1csc(=N)n1Cc1ccccc1 | -9 | -1 | x
O=C1CC(N2CCC(n3c(=O)[nH]c4ccccc43)CC2)C(=O)N1c1ccc(F)cc1 (centres undefined) | 1 | 6.2* | 3
O=C(COc1ccc(Br)cc1)N1CCN(C2CCCC2)CC1 | -1 | 7.6* | 12
Cc1ccc2nc3c(cc2c1)CC1(C(=O)N(C)C(=O)N(C)C1=O)C1CCCCN31 (centres undefined) | 1 | 5.8* | -16
CCN(CC)CCCN=Cc1c(O)n(Cc2ccc(F)cc2)c(=O)[nH]c1=O | -1 | -1 | 41
O=c1[nH]c2ccccc2n1C1CCN(CCCC(c2ccc(F)cc2)c2ccc(F)cc2)CC1 | x | -4 | 0
CN(C(=O)Oc1ccc(C(=O)c2ccc(Cl)cc2)cc1)c1ccccc1 | x | -1 | x
O=C(Nc1cccnc1)c1c(O)c2c(n(Cc3ccccc3)c1=O)CCCC2 | -1 | 2 | -5
